# B1: unnamed (peptide)
# chain: AHFQPQRTAPKPPIS
# Molecular target: CaNbp2
# Assay: SPOT peptide array binding signal intensity (averaged, normalized) (arbitrary units (background-subtracted, floor 0; scale differs between SH3 domains)); higher = stronger binding of the SH3 domain to the peptide
# In short: (§1)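 Spot intensities were captured after detection with anti-GST antibody, an HRP-linked anti-mouse secondary and luminol, and quantified with Genespotter. The probes were GST-fused SH3 domains from four yeast species, produced in E. coli BL21(DE3), purified on glutathione Sepharose and incubated at 10 μg/ml overnight at 4°C on cellulose-bound synthetic 15-mer peptides with cysteines replaced by serines. Binding signal is the normalized, background-subtracted spot intensity averaged over replicates, and its arbitrary units differ between domains.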
row,Binder,SPOT peptide array binding signal intensity
1,B1,3970

# Molecular target: CaRvs167
# Assay: as above
# In short: as §1
row,Binder,SPOT peptide array binding signal intensity
1,B1,12.8

# Molecular target: CaRvs167-3
# Assay: as above
# In short: as §1
row,Binder,SPOT peptide array binding signal intensity
1,B1,≤ 0

# Molecular target: CaSho1
# Assay: as above
# In short: as §1
row,Binder,SPOT peptide array binding signal intensity
1,B1,11.8

# Molecular target: CaSla1-D1-D2
# Assay: as above
# In short: as §1
row,Binder,SPOT peptide array binding signal intensity
1,B1,54.5

# Molecular target: CaSla1-D3
# Assay: as above
# In short: as §1
row,Binder,SPOT peptide array binding signal intensity
1,B1,0.75

# Molecular target: ScAbp1
# Assay: as above
# In short: as §1
row,Binder,SPOT peptide array binding signal intensity
1,B1,11

# Molecular target: ScBbc1
# Assay: as above
# In short: as §1
row,Binder,SPOT peptide array binding signal intensity
1,B1,165

# Molecular target: ScBem1-D1
# Assay: as above
# In short: as §1
row,Binder,SPOT peptide array binding signal intensity
1,B1,6

# Molecular target: ScBzz1-D1
# Assay: as above
# In short: as §1
row,Binder,SPOT peptide array binding signal intensity
1,B1,17.5

# Molecular target: ScBzz1-D2
# Assay: as above
# In short: as §1
row,Binder,SPOT peptide array binding signal intensity
1,B1,12.8

# Molecular target: ScCyk3
# Assay: as above
# In short: as §1
row,Binder,SPOT peptide array binding signal intensity
1,B1,≤ 0

# Molecular target: ScFus1
# Assay: as above
# In short: as §1
row,Binder,SPOT peptide array binding signal intensity
1,B1,≤ 0

# Molecular target: ScHof1
# Assay: as above
# In short: as §1
row,Binder,SPOT peptide array binding signal intensity
1,B1,0.5

# Molecular target: ScHse1
# Assay: as above
# In short: as §1
row,Binder,SPOT peptide array binding signal intensity
1,B1,37

# Molecular target: ScLsb1
# Assay: as above
# In short: as §1
row,Binder,SPOT peptide array binding signal intensity
1,B1,0.25

# Molecular target: ScLsb2
# Assay: as above
# In short: as §1
row,Binder,SPOT peptide array binding signal intensity
1,B1,35

# Molecular target: ScLsb3
# Assay: as above
# In short: as §1
row,Binder,SPOT peptide array binding signal intensity
1,B1,152

# Molecular target: ScLsb4
# Assay: as above
# In short: as §1
row,Binder,SPOT peptide array binding signal intensity
1,B1,5

# Molecular target: ScMyo3
# Assay: as above
# In short: as §1
row,Binder,SPOT peptide array binding signal intensity
1,B1,1610

# Molecular target: ScMyo5
# Assay: as above
# In short: as §1
row,Binder,SPOT peptide array binding signal intensity
1,B1,1320

# Molecular target: ScNbp2
# Assay: as above
# In short: as §1
row,Binder,SPOT peptide array binding signal intensity
1,B1,6790

# Molecular target: ScPex13
# Assay: as above
# In short: as §1
row,Binder,SPOT peptide array binding signal intensity
1,B1,212

# Molecular target: ScRvs167
# Assay: as above
# In short: as §1
row,Binder,SPOT peptide array binding signal intensity
1,B1,59.8

# Molecular target: ScSho1
# Assay: as above
# In short: as §1
row,Binder,SPOT peptide array binding signal intensity
1,B1,≤ 0

# Molecular target: ScSla1-D1-D2
# Assay: as above
# In short: as §1
row,Binder,SPOT peptide array binding signal intensity
1,B1,265

# Molecular target: ScSla1-D3
# Assay: as above
# In short: as §1
row,Binder,SPOT peptide array binding signal intensity
1,B1,44

# Molecular target: SpAbp1-D1
# Assay: as above
# In short: as §1
row,Binder,SPOT peptide array binding signal intensity
1,B1,≤ 0

# Molecular target: SpBbc1
# Assay: as above
# In short: as §1
row,Binder,SPOT peptide array binding signal intensity
1,B1,22

# Molecular target: SpBzz1-D1
# Assay: as above
# In short: as §1
row,Binder,SPOT peptide array binding signal intensity
1,B1,258

# Molecular target: SpBzz1-D2
# Assay: as above
# In short: as §1
row,Binder,SPOT peptide array binding signal intensity
1,B1,18.1

# Molecular target: SpCyk3
# Assay: as above
# In short: as §1
row,Binder,SPOT peptide array binding signal intensity
1,B1,≤ 0

# Molecular target: SpHof1
# Assay: as above
# In short: as §1
row,Binder,SPOT peptide array binding signal intensity
1,B1,1.62

# Molecular target: SpHof1-2
# Assay: as above
# In short: as §1
row,Binder,SPOT peptide array binding signal intensity
1,B1,2

# Molecular target: SpHof1-3
# Assay: as above
# In short: as §1
row,Binder,SPOT peptide array binding signal intensity
1,B1,34

# Molecular target: SpHse1
# Assay: as above
# In short: as §1
row,Binder,SPOT peptide array binding signal intensity
1,B1,70.1

# Molecular target: SpLsb1
# Assay: as above
# In short: as §1
row,Binder,SPOT peptide array binding signal intensity
1,B1,36.8

# Molecular target: SpLsb4
# Assay: as above
# In short: as §1
row,Binder,SPOT peptide array binding signal intensity
1,B1,87.5

# Molecular target: SpMyo1
# Assay: as above
# In short: as §1
row,Binder,SPOT peptide array binding signal intensity
1,B1,2050

# Molecular target: SpNbp2
# Assay: as above
# In short: as §1
row,Binder,SPOT peptide array binding signal intensity
1,B1,264

# Molecular target: SpPex13
# Assay: as above
# In short: as §1
row,Binder,SPOT peptide array binding signal intensity
1,B1,≤ 0

# Molecular target: SpRvs167
# Assay: as above
# In short: as §1
row,Binder,SPOT peptide array binding signal intensity
1,B1,13.9

# Molecular target: SpSla1-D1-D2
# Assay: as above
# In short: as §1
row,Binder,SPOT peptide array binding signal intensity
1,B1,≤ 0

# Molecular target: SpSla1-D3
# Assay: as above
# In short: as §1
row,Binder,SPOT peptide array binding signal intensity
1,B1,≤ 0
